Data reported in PubChem BioAssay (Tox21).
Records with an inconclusive call do not appear. Activity calls are given as the source filed them. Unless noted, the call rests on the fitted dose curve; in most records, active means well fitted curve in the direction sought with a large enough effect in the repeat runs; inconclusive means weak or mixed curves; inactive means no such curve, though single readings can be large; an effect the other way counts as inactive or inconclusive.

Legend:
[1] = qHTS assay to identify aromatase inhibitors - cell viability counter screen (AID 743084);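 further: cells stimulated with testosterone during compound exposure; nearly all actives have a fitted effect of over 55% in size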
[2] = biological target: Aryl hydrocarbon receptor (Homo sapiens) (UniProt P35869); assay: qHTS assay to identify small molecule that activate the aryl hydrocarbon receptor (AhR) signaling pathway (AID 743085); further: nearly all actives have a fitted effect of over 15% in size; further: potency means the concentration at half of the fitted maximal effect;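 on activation: HG2L7.5c1 human HepG2 liver cells with stably integrated DRE-driven firefly reporter; series mostly up to about 70 µM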
How it was run: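 Luminescence (ONE-Glo) from a dioxin-responsive-element luciferase reporter in HG2L7.5c1 HepG2 cells after 24 hr compound exposure at 37C; viability measured by CellTiter-Fluor fluorescence beforehand.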

[3] = biological target: Peroxisome proliferator-activated receptor gamma (Homo sapiens) (UniProt P37231); assay: qHTS assay to identify small molecule agonists of the peroxisome proliferator-activated receptor gamma (PPARg) signaling pathway (AID 743094; active means well fitted activation curve with a large enough effect in the signal ratio in the repeat runs, not every such curve was filed as active; the % refers to the signal ratio)
How it was run: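 Cell-based bla reporter, HEK293H background, PPARg-driven UAS. Pre-incubation 5 h, 37C, 5% CO2. Compound 17 h, 37C. Substrate 1 h RT; fluorescence.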

[4] = biological target: Peroxisome proliferator-activated receptor gamma (Homo sapiens) (UniProt P37231); assay: qHTS assay to identify small molecule antagonists of the peroxisome proliferator-activated receptor gamma (PPARg) signaling pathway (AID 743191; calls by dose curve; further: series mostly up to about 63 µM; nearly all actives have a fitted effect of over 30% in size)
How it was run: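 GeneBLAzer PPARg UAS-bla HEK293H cells carrying a UAS-driven beta-lactamase reporter were plated at 3000 cells/well, preincubated 5 h at 37C, then given compound for 17 h at 37C; LiveBLAzer B/G FRET substrate was read after 1 h at room temperature.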

[5] = qHTS assay to identify small molecule antagonists of the peroxisome proliferator-activated receptor gamma (PPARg) signaling pathway - cell viability counter screen (AID 743194); further: nearly all actives have a fitted effect of over 55% in size
How it was run: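 PPARg-UAS-bla HEK293H cells were plated, rested 5 h at 37 C, then treated with compounds plus rosiglitazone (50 nM final) for 17 h at 37 C; viability was then read by CellTiter-Glo luminescence after 30 min at room temperature.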

[6] = qHTS assay for small molecule agonists of the antioxidant response element (ARE) signaling pathway (AID 743202; active means well fitted activation curve with a large enough effect in the signal ratio in the repeat runs, not every such curve was filed as active; the % refers to the signal ratio)
How it was run: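 Following a 16 h, 37 C exposure of reporter HepG2 cells (ARE-driven beta-lactamase, 2,000 cells/well) to compounds, FRET substrate was applied for 2 h at room temperature and fluorescence intensity recorded.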

[7] = qHTS assay for small molecule agonists of the antioxidant response element (ARE) signaling pathway - cell viability counter screen (AID 743203; calls by dose curve; further: nearly all actives have a fitted effect of over 55% in size; further: potency means the concentration at half of the fitted maximal effect)
How it was run: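 Measured in the same wells as the beta-lactamase ARE reporter, this read-out is CellTiter-Glo luminescence from HepG2 ARE-bla cells given compounds for 16 hrs.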

[8] = qHTS assay for small molecule activators of the heat shock response signaling pathway - cell viability counter screen (AID 743209); further: nearly all actives have a fitted effect of over 50% in size
How it was run: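 Same-well multiplex: after 2.5 h room-temperature incubation with LiveBLAzer B/G substrate and fluorescence reading, CellTiter-Glo reagent was added to HSE-bla HeLa cells that had received compound for 5 h at 37 C; luminescence read after 30 min.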

[9] = qHTS assay for small molecule activators of the heat shock response signaling pathway (AID 743210; active means well fitted activation curve with a large enough effect in the signal ratio in the repeat runs, with a control signal flat, not every such curve was filed as active; the % refers to the signal ratio; further: series mostly up to about 63 µM)
How it was run: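 Heat shock element–beta-lactamase HeLa reporter cells; qHTS with compounds for 5 h at 37 C; detection by FRET substrate fluorescence after 2.5 h at RT.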

[10] = qHTS assay to identify small molecule agonists of the peroxisome proliferator-activated receptor delta (PPARd) signaling pathway - cell viability counter screen (AID 743211); further: nearly all actives have a fitted effect of over 55% in size; further: potency means the concentration at half of the fitted maximal effect
How it was run: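 Viability was measured as CellTiter-Glo luminescence (30 min, room temperature) in the same wells as the beta-lactamase readout. GeneBLAzer PPARd UAS-bla HEK293H cells received compound after 5 h plating and were incubated 17 h at 37 C.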

[11] = biological target: Peroxisome proliferator-activated receptor delta (Homo sapiens) (UniProt Q03181); assay: qHTS assay to identify small molecule agonists of the peroxisome proliferator-activated receptor delta (PPARd) signaling pathway (AID 743212; calls by dose curve)
How it was run: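 Beta-lactamase reporter read by fluorescence (LiveBLAzer B/G FRET, 2 h, room temperature). Test agents, in DMSO, incubated at 37 C with PPARd-bla HEK293H cells.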

[12] = qHTS assay to identify small molecule antagonists of the peroxisome proliferator-activated receptor delta (PPARd) signaling pathway - cell viability counter screen (AID 743213); further: nearly all actives have a fitted effect of over 50% in size; further: potency means the concentration at half of the fitted maximal effect
How it was run: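 HEK293H PPARd UAS-bla cells, 5 h pre-incubation, compound + L165041 300 nM final, 17 h 37 C; B/G FRET substrate 2 h RT; then CellTiter-Glo 30 min RT, luminescence.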

[13] = biological target: Bile acid receptor (Homo sapiens) (UniProt Q96RI1); assay: qHTS assay to identify small molecule antagonists of the farnesoid-X-receptor (FXR) signaling pathway (AID 743217; active means well fitted inhibition curve with a large enough effect in the signal ratio in the repeat runs, not every such curve was filed as active; the % refers to the signal ratio)
How it was run: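 FRET fluorescence after 2 h room-temperature LiveBLAzer loading gives the readout. Prior step: FXR-bla HEK 293T cells, seeded and incubated 5 h, received test compounds plus 50 uM final CDCA for 16 h at 37 °C.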

[14] = qHTS assay to identify small molecule agonists of the farnesoid-X-receptor (FXR) signaling pathway - cell viability counter screen (AID 743218); further: nearly all actives have a fitted effect of over 45% in size; further: potency means the concentration at half of the fitted maximal effect
How it was run: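 Readout: CellTiter-Glo luminescence, 30 min RT, multiplexed after the FXR-bla FRET reading. HEK 293T FXR-UAS-bla cells received compound 5 h post-plating and were incubated 16 h at 37 C.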

[15] = biological target: Bile acid receptor (Homo sapiens) (UniProt Q96RI1); assay: qHTS assay to identify small molecule agonists of the farnesoid-X-receptor (FXR) signaling pathway (AID 743220; active means well fitted activation curve with a large enough effect in the signal ratio in the repeat runs, not every such curve was filed as active; the % refers to the signal ratio)
How it was run: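 FXR-UAS-bla HEK 293T cells carrying a UAS-driven beta-lactamase reporter were plated for 5 h at 37C/5% CO2, then exposed to DMSO-dissolved Tox21 10K compounds for 16 h at 37C. A LiveBLAzer B/G FRET substrate was loaded for 2 h at room temperature before fluorescence reading.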

[16] = qHTS assay to identify small molecule antagonists of the farnesoid-X-receptor (FXR) signaling pathway - cell viability counter screen (AID 743221; active means well fitted cell-killing curve with a large enough effect in the repeat runs, not every such curve was filed as active; further: nearly all actives have a fitted effect of over 50% in size)
How it was run: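 Cytotoxicity counter screen run in the FXR-bla reporter wells: HEK 293T cells exposed to compound with 50 uM (final) chenodeoxycholic acid for 16 h, 37 C, then viability measured by CellTiter-Glo luminescence after 30 min, room temperature.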

[17] = biological target: Vitamin D3 receptor (Homo sapiens) (UniProt P11473); assay: qHTS assay to identify small molecule agonists of the vitamin D receptor (VDR) signaling pathway (AID 743222; calls by dose curve)
How it was run: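 Following 4 h attachment at 37C, VDR-bla cells (2,000 per well) received DMSO-dissolved compounds or controls. After 16 h incubation, LiveBLAzer B/G FRET substrate was added and fluorescence read 2 h later at room temperature.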

[18] = qHTS assay to identify small molecule that activate the aryl hydrocarbon receptor (AhR) signaling pathway - cell viability counter screen (AID 743086);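 further: HepG2 liver cells carrying the AhR DRE luciferase reporter; series mostly up to about 70 µM; nearly all actives have a fitted effect of over 45% in size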
How it was run: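 HepG2-AhR-luc (HG2L7.5c1) cells, 4000/well, were preincubated 5 h at 37C, exposed to compound in qHTS format for 24 hr at 37C, then given CellTiter-Fluor for 30 min; viability was read as fluorescence in the reporter wells.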

[19] = biological target: Peroxisome proliferator-activated receptor delta (Homo sapiens) (UniProt Q03181); assay: qHTS assay to identify small molecule antagonists of the peroxisome proliferator-activated receptor delta (PPARd) signaling pathway (AID 743215; active means well fitted inhibition curve with a large enough effect in the signal ratio in the repeat runs, not every such curve was filed as active; the % refers to the signal ratio;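 further: cells stimulated with agonist L165041 at 300 nM final during compound exposure; series mostly up to about 62 µM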)
How it was run: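 Fluorescence from cleaved LiveBLAzer B/G FRET substrate (2 h, room temperature) reports PPARd-driven beta-lactamase in HEK293H UAS-bla cells. Cells had been treated 17 h at 37 C with compound plus 300 nM final L165041.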

[20] = biological target: Vitamin D3 receptor (Homo sapiens) (UniProt P11473); assay: qHTS assay to identify small molecule antagonists of the vitamin D receptor (VDR) signaling pathway (AID 743223; active means well fitted inhibition curve with a large enough effect in the signal ratio in the repeat runs, not every such curve was filed as active; the % refers to the signal ratio)
How it was run: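 Antagonist mode: compound added to VDR-bla cells alongside agonist 1alpha,25-dihydroxyvitamin D3 (3 nM final), incubation 16 h at 37C. Read-out is LiveBLAzer FRET fluorescence, 2 h at room temperature.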
On the % scale 0 is the no-effect control and ±100 the full control effect.

Aryl hydrocarbon receptor (Homo sapiens), sequence (P35869 whole entry, looked up): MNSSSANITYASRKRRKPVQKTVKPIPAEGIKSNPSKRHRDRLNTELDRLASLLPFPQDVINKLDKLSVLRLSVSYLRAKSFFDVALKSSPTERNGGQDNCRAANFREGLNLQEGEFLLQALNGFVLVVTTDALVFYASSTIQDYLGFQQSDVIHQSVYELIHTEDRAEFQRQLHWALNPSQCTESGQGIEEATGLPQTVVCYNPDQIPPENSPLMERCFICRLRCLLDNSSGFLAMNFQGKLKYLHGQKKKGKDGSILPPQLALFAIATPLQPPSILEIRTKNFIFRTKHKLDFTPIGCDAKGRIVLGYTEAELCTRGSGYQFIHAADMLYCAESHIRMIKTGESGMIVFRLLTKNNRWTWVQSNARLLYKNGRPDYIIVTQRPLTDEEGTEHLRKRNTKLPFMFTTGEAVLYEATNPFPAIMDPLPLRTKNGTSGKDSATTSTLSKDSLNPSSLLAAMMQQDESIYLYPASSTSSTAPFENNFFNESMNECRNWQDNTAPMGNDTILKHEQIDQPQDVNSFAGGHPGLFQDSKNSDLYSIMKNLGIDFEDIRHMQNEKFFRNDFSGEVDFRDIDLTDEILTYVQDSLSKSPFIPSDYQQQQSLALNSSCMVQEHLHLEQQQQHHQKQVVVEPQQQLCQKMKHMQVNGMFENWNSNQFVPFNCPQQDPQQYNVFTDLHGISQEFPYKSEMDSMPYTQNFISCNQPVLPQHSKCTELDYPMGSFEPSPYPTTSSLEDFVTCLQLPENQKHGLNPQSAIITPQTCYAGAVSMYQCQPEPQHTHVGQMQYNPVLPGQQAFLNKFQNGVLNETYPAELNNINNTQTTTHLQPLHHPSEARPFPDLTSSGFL
Peroxisome proliferator-activated receptor gamma (Homo sapiens), sequence (P37231 whole entry, looked up): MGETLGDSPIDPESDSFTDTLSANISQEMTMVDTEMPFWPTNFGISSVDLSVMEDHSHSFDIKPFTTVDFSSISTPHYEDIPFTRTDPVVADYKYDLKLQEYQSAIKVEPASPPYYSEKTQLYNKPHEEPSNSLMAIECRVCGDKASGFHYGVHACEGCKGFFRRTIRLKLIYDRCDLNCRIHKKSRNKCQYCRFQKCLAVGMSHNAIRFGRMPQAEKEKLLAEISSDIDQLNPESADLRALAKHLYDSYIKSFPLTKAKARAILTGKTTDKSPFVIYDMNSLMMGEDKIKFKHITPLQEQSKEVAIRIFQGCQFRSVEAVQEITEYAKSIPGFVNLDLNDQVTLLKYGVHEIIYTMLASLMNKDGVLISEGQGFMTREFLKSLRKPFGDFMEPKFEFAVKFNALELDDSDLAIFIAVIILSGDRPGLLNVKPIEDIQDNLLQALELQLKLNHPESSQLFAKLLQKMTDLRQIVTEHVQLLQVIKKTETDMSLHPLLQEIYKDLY
Bile acid receptor (Homo sapiens), sequence (Q96RI1 whole entry, looked up): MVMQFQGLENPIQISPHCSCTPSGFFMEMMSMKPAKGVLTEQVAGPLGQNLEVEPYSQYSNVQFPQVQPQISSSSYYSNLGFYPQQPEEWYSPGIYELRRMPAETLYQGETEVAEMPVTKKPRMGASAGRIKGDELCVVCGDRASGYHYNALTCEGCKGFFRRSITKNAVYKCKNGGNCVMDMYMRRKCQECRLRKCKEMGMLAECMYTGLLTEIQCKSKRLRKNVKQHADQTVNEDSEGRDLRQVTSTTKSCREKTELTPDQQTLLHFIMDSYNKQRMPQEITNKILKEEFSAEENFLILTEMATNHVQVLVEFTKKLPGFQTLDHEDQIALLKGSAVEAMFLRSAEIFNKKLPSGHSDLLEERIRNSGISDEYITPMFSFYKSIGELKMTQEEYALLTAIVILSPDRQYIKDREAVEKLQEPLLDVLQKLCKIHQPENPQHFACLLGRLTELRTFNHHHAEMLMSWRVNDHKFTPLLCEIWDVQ
Vitamin D3 receptor (Homo sapiens), sequence (P11473 whole entry, looked up): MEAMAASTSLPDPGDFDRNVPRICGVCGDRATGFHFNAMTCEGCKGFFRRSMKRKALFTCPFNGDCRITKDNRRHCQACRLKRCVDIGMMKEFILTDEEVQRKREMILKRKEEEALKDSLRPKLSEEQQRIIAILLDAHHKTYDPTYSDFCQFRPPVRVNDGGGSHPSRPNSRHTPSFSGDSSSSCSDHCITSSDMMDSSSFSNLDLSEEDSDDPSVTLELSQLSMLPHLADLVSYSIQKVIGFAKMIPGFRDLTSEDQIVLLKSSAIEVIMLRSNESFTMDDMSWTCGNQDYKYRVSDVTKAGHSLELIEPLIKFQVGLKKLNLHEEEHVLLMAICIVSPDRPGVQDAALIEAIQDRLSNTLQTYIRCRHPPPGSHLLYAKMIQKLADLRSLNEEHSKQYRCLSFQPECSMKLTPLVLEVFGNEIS
Peroxisome proliferator-activated receptor delta (Homo sapiens), sequence (Q03181 whole entry, looked up): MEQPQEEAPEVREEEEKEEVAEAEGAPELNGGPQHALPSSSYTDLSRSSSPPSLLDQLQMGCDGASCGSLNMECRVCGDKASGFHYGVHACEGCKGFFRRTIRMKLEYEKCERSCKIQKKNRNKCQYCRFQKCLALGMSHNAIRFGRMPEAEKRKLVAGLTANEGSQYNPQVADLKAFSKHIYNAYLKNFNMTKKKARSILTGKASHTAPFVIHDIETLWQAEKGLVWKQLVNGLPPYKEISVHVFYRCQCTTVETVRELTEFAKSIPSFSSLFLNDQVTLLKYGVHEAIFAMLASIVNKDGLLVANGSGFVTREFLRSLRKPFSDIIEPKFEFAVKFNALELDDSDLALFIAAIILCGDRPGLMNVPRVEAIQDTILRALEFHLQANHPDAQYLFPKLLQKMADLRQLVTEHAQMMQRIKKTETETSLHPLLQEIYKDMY

O=C(O)CNCC(=O)O
inactive: activity change, negative = cytotoxicity [1] -0.604% [at 8.47 µM] | activation [2] 1.31% [at 8.47 µM] | activation [3] 0.605% [at 7.08 µM] | ratio activity, negative = inhibition [4] 11.9% [at 5.95 µM] | activity change, negative = cytotoxicity [5] 0.536% [at 5.95 µM] | activation [6] -1.79% [at 8.36 µM] | viability change, negative = cytotoxic [7] 1.43% [at 8.36 µM] | activity change, negative = cytotoxicity [8] 4.62% [at 5.95 µM] | activation [9] -0.342% [at 5.95 µM] | activity change, negative = cytotoxicity [10] -8.65% [at 5.95 µM] | activation [11] 11.6% [at 5.95 µM] | viability change, negative = cytotoxic [12] -5.77% [at 6.26 µM] | activity change, negative = inhibition [13] -18.1% [at 5.95 µM] | viability change, negative = cytotoxic [14] -1.74% [at 5.95 µM] | activation [15] 1.91% [at 5.95 µM] | activity change, negative = cytotoxicity [16] -4.51% [at 5.95 µM] | activation [17] 4.1% [at 6.01 µM]

CN(C)c1ccc(C(c2ccccc2)c2ccc(N(C)C)cc2)cc1
inactive: Potency [1] | Potency [2] | Potency [18] | Potency [5] | Potency [7] | Potency [8] | Potency [9] | Potency [10] | Potency [12] | Potency [14] | Potency [16] | Potency [17]

C=CCOc1ccccc1OCC(O)CNC(C)C (centres undefined)
inactive: Potency [1] | Potency [2] | Potency [3] | Potency [5] | Potency [6] | Potency [7] | Potency [8] | Potency [9] | Potency [10] | Potency [11] | Potency [12] | Potency [19] | Potency [13] | Potency [14] | Potency [15] | Potency [16] | Potency [17] | outcome [20]

O=[N+]([O-])c1cccc(S(=O)(=O)O)c1
inactive: Potency [1] | Potency [2] | Potency [3] | Potency [4] | Potency [5] | Potency [7] | Potency [8] | Potency [9] | Potency [10] | Potency [11] | Potency [12] | Potency [19] | Potency [16] | Potency [17]

O=C(O)C(S)C(S)C(=O)O (centres undefined)
inactive: Potency [1] | Potency [2] | Potency [18] | Potency [5] | Potency [7] | Potency [8] | Potency [10] | Potency [11] | Potency [12] | Potency [13] | Potency [14] | Potency [15] | Potency [16] | Potency [17] | outcome [20]

COc1cccc(N(C)C(=S)Oc2ccc3c(c2)CCCC3)n1
inactive: Potency [1] | Potency [2] | Potency [18] | Potency [5] | Potency [7] | Potency [8] | Potency [11] | Potency [12] | Potency [19] | Potency [14] | Potency [16] | Potency [17] | outcome [20]

CC[N+](C)(CC)CCOC(=O)C(O)(c1ccccc1)C1CCCCC1 (centres undefined)
inactive: Potency [1] | Potency [2] | Potency [3] | Potency [5] | Potency [6] | Potency [7] | Potency [8] | Potency [9] | Potency [10] | Potency [12] | Potency [14] | Potency [16] | Potency [17] | outcome [20]

C=C(C)C(=O)OCC
inactive: Potency [1] | Potency [2] | Potency [3] | Potency [4] | Potency [5] | Potency [6] | Potency [7] | Potency [8] | Potency [9] | Potency [10] | Potency [11] | Potency [19] | Potency [13] | Potency [14] | Potency [15] | Potency [16] | Potency [17]

COc1cc(Cl)c(OC)cc1N
active: Potency [2] 30.6 µM
inactive: Potency [1] | Potency [3] | Potency [4] | Potency [5] | Potency [7] | Potency [8] | Potency [9] | Potency [10] | Potency [11] | Potency [12] | Potency [19] | Potency [13] | Potency [14] | Potency [15] | Potency [16] | Potency [17] | outcome [20]

Cc1c(N)cccc1[N+](=O)[O-]
inactive: Potency [1] | Potency [2] | Potency [3] | Potency [4] | Potency [5] | Potency [6] | Potency [7] | Potency [8] | Potency [9] | Potency [11] | Potency [12] | Potency [14] | Potency [16]

CC(C)OC(=O)C(C)N(C(=O)c1ccccc1)c1ccc(F)c(Cl)c1 (centres undefined)
inactive: Potency [1] | Potency [2] | Potency [3] | Potency [4] | Potency [5] | Potency [7] | Potency [8] | Potency [9] | Potency [11] | Potency [12] | Potency [14] | Potency [16] | outcome [20]

c1ccc(C(O[C@H]2CCCN(CCc3ccc4c(c3)OCO4)C2)c2ccccc2)cc1
inactive: Potency [1] | Potency [18] | Potency [5] | Potency [8] | Potency [11] | Potency [14] | Potency [16]
active: Potency [2] 26.6 µM

CCOCC(O)COc1ccc(NC(=O)CC[S+](C)C)cc1 (centres undefined)
inactive: Potency [1] | Potency [3] | Potency [4] | Potency [5] | Potency [6] | Potency [7] | Potency [8] | Potency [10] | Potency [11] | Potency [19] | Potency [13] | Potency [14] | Potency [16] | Potency [17]
active: Potency [2] 5.31 µM

CNCCCN1c2ccccc2CCc2ccccc21
active: Potency [7] 29.8 µM | Potency [10] 26.6 µM | Potency [12] 9.44 µM | Potency [14] 18.8 µM
inactive: Potency [1] | Potency [2] | Potency [18] | Potency [5] | Potency [8] | Potency [9] | Potency [15]

S=C([S-])NCCNC(=S)[S-].[Mn+2]
inactive: Potency [1] | Potency [2] | Potency [3] | Potency [4] | Potency [7] | Potency [8] | Potency [12] | Potency [16]

Cc1cccc(Nc2ccccc2)c1
inactive: Potency [1] | Potency [2] | Potency [18] | Potency [6] | Potency [7] | Potency [8] | Potency [9] | Potency [10] | Potency [12] | Potency [13] | Potency [14] | Potency [15] | outcome [20]
